Bioassay records from PubChem.
ALDH1A1 block – qHTS Assay for Inhibitors of Aldehyde Dehydrogenase 1 (ALDH1A1); 220,000 compounds, 7.3% hits; AID 1030, 2008; Aldehyde dehydrogenase 1A1 (Homo sapiens), P00352; Potency, µM (top dose mostly 75.3 µM), inactives show at the highest dose activity, negative = inhibition, usual class: inhibitors; Purified ALDH1A1, NADH fluorescence, propionaldehyde substrate;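 note: potency is the fitted concentration of half-maximal effect; plate controls were no enzyme wells and a reference inhibitor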
Target sequence (P00352 whole entry, looked up): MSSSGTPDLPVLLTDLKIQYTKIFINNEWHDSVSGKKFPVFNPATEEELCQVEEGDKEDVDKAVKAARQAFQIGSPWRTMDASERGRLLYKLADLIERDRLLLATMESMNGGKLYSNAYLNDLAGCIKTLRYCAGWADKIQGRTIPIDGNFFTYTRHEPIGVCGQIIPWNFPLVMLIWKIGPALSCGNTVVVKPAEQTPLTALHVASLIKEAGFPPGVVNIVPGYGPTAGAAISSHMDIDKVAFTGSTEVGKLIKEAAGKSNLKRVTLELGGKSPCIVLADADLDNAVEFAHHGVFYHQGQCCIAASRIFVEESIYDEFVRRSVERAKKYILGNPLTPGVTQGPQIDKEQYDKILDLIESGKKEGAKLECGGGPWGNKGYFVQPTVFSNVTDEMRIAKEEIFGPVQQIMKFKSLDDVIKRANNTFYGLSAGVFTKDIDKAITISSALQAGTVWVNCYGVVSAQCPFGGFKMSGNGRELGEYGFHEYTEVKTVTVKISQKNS
PNC inhibitor – High Content Assay for Compounds that inhibit the Assembly of the Perinucleolar Compartment; PC3M PTB-GFP, PNC prevalence imaging, 16 h; active compounds read low; 140,000 compounds, 3.1% hits; activity change (PNC), negative = inhibition, % at 10 µM;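 active = readout at or below -70, meaning at least 70% loss of cells showing the perinucleolar compartment, a nuclear body marking cancer cells; inconclusive = readout between -30 and a set limit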;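 note: plate controls were DMSO wells for no effect and camptothecin positive control wells for full effect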
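PC3M cells stably expressing PTB-GFP, 750–1000 cells/well, treated 16 h at 37 °C with compound (23 nl of library stock), in duplicate. After paraformaldehyde fixation and Hoechst stain, imaged at 20x; PNC prevalence scored by image analysis.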
IMPase Li inh – qHTS Assay for Identifying the Cell-Membrane Permeable IMPase Inhibitors: Potentiation with Lithium; CHO-M1 cells, IP1 TR-FRET (IP-One), carbachol + lithium; Potency, µM (highest dose often 59.4 µM), inactives show top-dose activity, negative = IMPase inhibition, usual class: inhibitors; 210,000 compounds, 0.35% hits; active = well fitted curve in the direction sought with a large enough effect; inconclusive = small, poorly fitted or top-dose-only effect, or another doubt; inactive = no such curve, though single readings can be large; an effect the other way counts as inactive or inconclusive;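 note: IP1 builds up when IMPase is blocked and the TR-FRET signal falls; potency is the fitted concentration of half-maximal effect; plate controls were basal vehicle for no effect and high inhibitor control for full effect; nearly all actives have a fitted effect of over 50% in size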
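CHO cells stably expressing M1 receptor (2000/well) were cultured 16–30 h, then exposed to compounds with a small lithium addition for 30 min at 37C. IP1 was measured by TR-FRET competition; AC50 from Hill fits.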
ALOX12 inhib – qHTS Assay for Inhibitors of 12-hLO (12-human lipoxygenase). 150,000 compounds, 0.12% hits. purified 12-hLO, xylenol orange hydroperoxide absorbance. Potency, µM (top dose mostly 57.1 µM), without a hit: at the top dose activity change, negative = inhibition, actives largely listed as inhibitors. Polyunsaturated fatty acid lipoxygenase ALOX12 (Homo sapiens), P18054; active = well fitted curve in the direction sought with a large enough effect; inconclusive = small, poorly fitted or top-dose-only effect, or another doubt; inactive = no such curve, though single readings can be large; an effect the other way counts as inactive or inconclusive; note: potency is the fitted concentration of half-maximal effect; nearly all actives have a fitted effect of over 55% in size
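Hydroperoxide formation by human 12-lipoxygenase from 40 uM arachidonic acid was followed colorimetrically via ferric-xylenol orange complex, using the 573/405 nm absorbance ratio. Enzyme concentration was 150 nM, with 30 min reaction at room temperature.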
IMPase inh – qHTS Assay for Identifying the Cell-Membrane Permeable IMPase Inhibitors; inhibition (IP1 accumulation), % at 46.1 µM; CHO-M1 cells, IP1 accumulation, HTRF TR-FRET ratio; 120,000 tested, under 10 active; Inositol monophosphatase 1 (Rattus norvegicus), P97697; active = well fitted curve in the direction sought with a large enough effect in the signal ratio, not every such curve was filed as active; inconclusive = small, poorly fitted or top-dose-only effect, or a change in a side signal; inactive = no such curve, though single readings can be large or run the other way; the % refers to the signal ratio;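 note: cells stimulated with carbachol in lithium chloride buffer; plate controls were DMSO basal wells for no effect and reference inhibitor wells for full effect; higher means more IMPase inhibition seen as more IP1 and lower FRET ratio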
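Cellular IMPase inhibition is scored as a rise in cytosolic IP1, detected by competitive TR-FRET between d2-labelled IP1 and a europium anti-IP1 antibody. M1-expressing CHO cells were stimulated with carbachol for 30 min at 37C, with lithium (50 mM LiCl) present in the buffer.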
HPGD inh – qHTS Assay for Inhibitors of HPGD (15-Hydroxyprostaglandin Dehydrogenase). purified HPGD, NADH fluorescence kinetic, PGE2 substrate. Potency, µM, without a hit: at the highest dose activity change, negative = inhibition, usual class: inhibitors. 150,000 compounds, 4.3% hits. AID 894, 2007; note: potency is the fitted concentration of half-maximal effect
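20 nM HPGD preincubated 15 min at room temperature with compound in 50 mM Tris-HCl pH 8, 0.01% Tween 20. Started with 1 mM NAD+ and 30 uM prostaglandin E2; NADH fluorescence (360/450 nm) read 5 times over 30-s intervals, last minus first.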
* = called active by the depositor; ? = inconclusive; · = not tested or not shown; ! = not confirmed by another sample; [ ] = remark or other dose. A selection: hits, their analogues and other compounds. The true share with any hit is near 11%. Unless noted, calls come from the whole dose curve; as a rule, active = well fitted inhibition curve with a large enough effect (not every such curve was filed as active); inconclusive = small, poorly fitted or top-dose-only effect, or another doubt; inactive = no such curve, though single readings can be large or run the other way. Unless noted, % is set by controls: 0 for no effect and ±100 for the full control effect.

SMILES	ALDH1A1 block	PNC inhibitor	IMPase Li inh	ALOX12 inhib	IMPase inh	HPGD inh
O=C(O)CCn1cc(C=C2C(=O)NC(=S)NC2=O)c(-c2ccccc2)n1	1.1µM*	·	-3%	·	·	·
Cc1cccc(N2C(=O)NC(=O)/C(=C/c3ccc(N4CCOCC4)cc3)C2=O)c1	11µM*	·	0%	·	·	·
CN(C)[C@@H]1C(=O)C(C(N)=O)=C(O)[C@@]2(O)C(=O)C3=C(O)c4c(O)cccc4[C@@](C)(O)[C@H]3[C@H](O)[C@@H]12	28µM*!	33	10µM*!	-8%	?	7.1µM*
Cc1cccc2c1=NC(=O)/C(=C/c1c(O)[nH]c(=O)[nH]c1=O)C=2	0.5µM*	-29	-4%	-3%	-11	?
COc1cc(OC)c(OC)cc1/C=C1/C(=O)NC(=O)N(Cc2ccccc2)C1=O	5%	·	·	·	·	·
S=C(c1ccc(Cl)cc1)N1CCOCC1	?	22	-5%[38.3 µM]	-2%	2	22µM*
NCC(N)C(=O)c1ccccc1 (configuration not stated)	?	·	-1%	0%	·	-17%
CC1=C(O)C(=O)C=C2C1=CC=C1[C@]2(C)CC[C@@]2(C)C3C[C@](C)(C(=O)O)CC[C@@]3(C)CC[C@@]12C (some centres not stated)	-6%	·	31%	?	·	2µM*
Cn1cccc1/C=C1\C(=O)NC(=O)N(CCC2=CCCCC2)C1=O	?	?	5%	-8%	-10	-13%
CCCCCn1c(SCCCC)nc2c1c(=O)[nH]c(=O)n2C	20µM*	5	31%[38.3 µM]	-3%	-1	14µM*
CCOc1ccc(N2C(=O)c3ccccc3C2=O)cc1	15%	8	25%[38.3 µM]	3%	?	-11%
COc1cc(C=C2C(=O)NC(=O)NC2=O)ccc1OCc1ccc([N+](=O)[O-])cc1	15µM*	·	3%	·	·	·
O=C1C=CC(=O)c2c(O)cccc21	13µM*	·	1%	-24%	·	14µM*
COc1ccc(C(C)=O)cc1CC(C(=O)c1ccccc1)N(C)C (configuration not stated)	0%	-94*	0%	0%	2	-9%
c1cnc(N2CCC3(CCNCC3)CC2)nc1	-16%	·	13%	0%	·	-13%
O=c1c2ccccc2nc(-c2ccoc2)n1-c1ccccc1Cl	16µM*	12	42%[38.3 µM]	0%	3	-20%
CN1C(=O)/C(=C\N2CCc3ccccc32)C(=O)NC1=S	?	47	-3%	-4%	·	-13%
O=C1NC(=S)NC(=O)C1=Cc1cccn1-c1ccc(O)cc1	20µM*	·	23%	·	·	·
CCOc1cc(C=O)ccc1O	25µM*	·	9%	-1%	·	-16%
Cc1ccc(S(=O)(=O)N[C@@H](CCCCN)C(=O)CCl)cc1	8.9µM*	·	12%	-2%	9	?
Cc1cc(/C=C2\C(=O)NC(=O)N(c3cccc(Br)c3)C2=O)c(C)n1C	-4%	19	0%	-2%	·	-9%
O=C1NC(=O)N(Cc2ccc(F)cc2)C(=O)/C1=C\c1ccc(N2CCCC2)cc1	0.25µM*	·	·	·	·	·
CC1CC(OP(O)(=S)c2ccc(N(C)C)cc2NC(=O)c2cccs2)CC(C)(C)C1 (configuration not stated)	4µM*	·	-1%	·	·	·
O=C1NC(=O)C(=Cc2ccccc2OCCOc2ccc([N+](=O)[O-])cc2)C(=O)N1	14µM*	·	9%	·	·	·
CCNCC	4%	·	-1%	1%	·	-3%
Cc1ccc(-n2c(-c3nn(C)c(C)c3Cl)n[nH]c2=S)cc1	32µM*	?	?	-5%	?	28µM*
COc1ccc(OC)c(N2C(=O)NC(=O)C3(Cc4cc(C)ccc4N(C)C3)C2=O)c1 (configuration not stated)	?	12	2%[38.3 µM]	-10%	-11	-11%
Cc1o[nH]c(=O)c1C[C@H](N)C(=O)O	-4%	·	30%	-4%	1	4%
NCC#Cc1ccccc1	-2%	·	5%	-4%	-2	-7%
O=C(/C=C/c1ccc(Cl)cc1)N[C@@]12CCC(=O)[C@@H]3Oc4c(O)ccc5c4[C@@]31CCN(CC1CC1)C2C5	7%	·	4%	·	·	·
